This note sets out measurements from PubChem BioAssay (EPA / NIEHS).

The target in assay [1] is chicken Estrogen Receptor (ESR1), ESR1 (gene 396099) (UniProt P06212). Nature of the assay: ATG_chERa_XSP1: Attagene TRANS-FACTORIAL Multi-Species (XSP1) HepG2 Assay for chicken Estrogen Receptor (ESR1) (AID 2283779). The essentials: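 Human liver HepG2, transient MRTU transfection (NR-Gal4 chimeras, GAL4-UAS reporters); 24 h compound exposure; 3 nM 6-alpha-fluorotestosterone in medium. Total RNA → RT-PCR → 6-FAM primer extension → HpaI → CE. Positive direction vs DMSO baseline.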

In assay [2] the test system is turtle Estrogen Receptor (ESR1), gene 101933533. Kind of assay: ATG_trERa_XSP1: Attagene TRANS-FACTORIAL Multi-Species (XSP1) HepG2 Assay for turtle Estrogen Receptor (ESR1) (AID 2283781). The essentials: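 Activity was taken as gain of reporter transcript over DMSO controls. HepG2 cells carrying GAL4-UAS-driven reporters were exposed for 24 h before RNA was extracted and reporter sequences were measured by fluorescence after capillary separation.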

Assay [3] in a line: ATG_M_06_XSP1: Attagene TRANS-FACTORIAL Multi-Species (XSP1) HepG2 Assay for M06 Transcription Factor (Internal Marker) (AID 2283790). The essentials:
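Transfected HepG2 multi-reporter system treated 24 h in the presence of 3 nM 6-alpha-fluorotestosterone. The M06 internal marker transcript was quantified by RT-PCR with capillary electrophoresis as a background control, and gain of signal was scored versus DMSO.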

Assay [4] in a line: ATG_M_61_XSP1: Attagene TRANS-FACTORIAL Multi-Species (XSP1) HepG2 Assay for M61 Transcription Factor (Internal Marker) (AID 2283797). The essentials:
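HepG2 cells transiently transfected with multiplexed GAL4-driven reporter units, dosed 24 h with 3 nM 6-alpha-fluorotestosterone present. Reporter mRNA quantified by RT-PCR, 6-FAM labelling, HpaI digestion and capillary electrophoresis; internal-marker background control, gain of signal versus DMSO.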

The target of assay [5] is Nuclear receptor subfamily 1 group I member 2 (Mus musculus) (UniProt O54915). Kind of assay: ATG_mPXR_XSP1: Attagene TRANS-FACTORIAL Multi-Species (XSP1) HepG2 Assay for mouse Pregnane X Receptor (PXR) (AID 2283803). The essentials:
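Transiently transfected HepG2 cells expressing a receptor-Gal4 chimera drive a GAL4-UAS reporter; 3 nM 6-alpha-fluorotestosterone included. Reporter mRNA read 24 h post-dose by RT-PCR and capillary electrophoresis; gain of signal relative to DMSO.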

In assay [6] the target is zebrafish Thyroid Hormone Receptor alpha (TRa), thraa (gene 30670) (UniProt Q98867). Kind of assay: ATG_zfTRa_XSP1: Attagene TRANS-FACTORIAL Multi-Species (XSP1) HepG2 Assay for zebrafish Thyroid Hormone Receptor alpha (TRa) (AID 2283807). The essentials: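 HepG2 cells transiently transfected with GAL4-UAS reporter units including a zebrafish TRa–Gal4 chimera, dosed 24 h with 3 nM 6-alpha-fluorotestosterone present. Reporter mRNA quantified by RT-PCR and capillary electrophoresis; gain versus DMSO.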

The nature of assay [7]: ATG_XTT_Cytotoxicity_XSP1: Cytotoxicity Assessment in the Attagene TRANS-FACTORIAL Multi-Species (XSP1) HepG2 Assay (AID 2283810). The essentials: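 XTT viability readout taken at 24 hours post-dosing in HepG2 liver cells co-treated with 3 nM 6-alpha-fluorotestosterone. Signal loss relative to DMSO controls reflects cytotoxicity.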
The nature of assay [8]: ATG_M_06_XSP2: Attagene TRANS-FACTORIAL Multi-Species (XSP2) HepG2 Assay for M06 Transcription Factor (Internal Marker) (AID 2283811).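 Also: hits are increases in signal above the DMSO baseline.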 The essentials: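 HepG2, multiplexed reporter transfection; 24 h dosing; AR stimulated with 3 nM 6-alpha-fluorotestosterone + 1.5 nM norgestrel; RNA → RT-PCR → 6-FAM primer extension → HpaI → CE. Positive direction vs DMSO.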
For assay [9], the target named is GAL4 Transcription Factor (Internal Marker), GAL4 (gene 855828) (UniProt P04386). Nature of the assay: ATG_GAL4_XSP2: Attagene TRANS-FACTORIAL Multi-Species (XSP2) HepG2 Assay for GAL4 Transcription Factor (Internal Marker) (AID 2283814).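 Also: GAL4 reporter mRNA background control in MRTU transfected cells not a receptor target.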 The essentials: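 HepG2 cells transiently transfected with GAL4-UAS reporter units, stimulated with 3 nM 6-alpha-fluorotestosterone plus 1.5 nM norgestrel, dosed 24 h. Reporter mRNA by RT-PCR/capillary electrophoresis; gain-of-signal fit versus DMSO, background control.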

In assay [10] the target is chicken Estrogen Receptor (ERa), ESR1 (gene 396099) (UniProt P06212). Nature of the assay: ATG_chERa_XSP2: Attagene TRANS-FACTORIAL Multi-Species (XSP2) HepG2 Assay for chicken Estrogen Receptor (ERa) (AID 2283817).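 Also: actives raise reporter signal above DMSO so AC50 reflects ER activation.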 The essentials:
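Transient MRTU transfection of HepG2 → 24 h chemical dosing → TriZol RNA, oligo(dT) RT → PCR, 6-FAM primer extension, HpaI digest → CE quantitation of chicken ERa-Gal4-driven reporter mRNA. Positive direction vs DMSO.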

Assay [11] can be described thus: ATG_M_19_XSP2: Attagene TRANS-FACTORIAL Multi-Species (XSP2) HepG2 Assay for M32 Transcription Factor (Internal Marker) (AID 2283822). The essentials: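 Internal background marker in a multi-species nuclear receptor TRANS panel: transfected HepG2 cells exposed 24 h, with 3 nM 6-alpha-fluorotestosterone and 1.5 nM norgestrel present. Readout is RT-PCR of reporter transcripts resolved by capillary electrophoresis, gain-of-signal versus DMSO.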

The subject of assay [12] is zebrafish Estrogen Receptor (ER2b), gene 317733. Nature of the assay: ATG_zfER2b_XSP2: Attagene TRANS-FACTORIAL Multi-Species (XSP2) HepG2 Assay for zebrafish Estrogen Receptor (ER2b) (AID 2283823).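 Also: fitted upward as reporter gain over DMSO so potency reflects activation.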 The essentials: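 Transfect HepG2 with GAL4-UAS reporter constructs; dose chemicals, 24 h; isolate RNA, RT-PCR, FAM-label, HpaI digest; capillary electrophoresis. Gain-of-signal vs DMSO.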

A short description of assay [13]: ATG_M_32_XSP2: Attagene TRANS-FACTORIAL Multi-Species (XSP2) HepG2 Assay for M19 Transcription Factor (Internal Marker) (AID 2283826). The essentials: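 Read-out: fluorescent reporter mRNA fragments resolved by capillary electrophoresis after RT-PCR, gain-of-signal versus DMSO baseline. Cells were human HepG2 carrying transfected multi-reporter units, exposed 24 h. Medium contained 3 nM 6-alpha-fluorotestosterone plus 1.5 nM norgestrel.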

For assay [14], the target named is Peroxisome proliferator-activated receptor gamma (Homo sapiens) (UniProt P37231). Kind of assay: ATG_hPPARg_XSP2: Attagene TRANS-FACTORIAL Multi-Species (XSP2) HepG2 Assay for human Peroxisome Proliferator-activated Receptor gamma (PPARg) (AID 2283829).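 Also: actives raise reporter mRNA above DMSO so AC50 reflects PPARg activation.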 The essentials: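 Transient MRTU transfection, HepG2; TRANS format (exogenous NR-Gal4 chimeras). 24 h chemical exposure with 3 nM 6-alpha-fluorotestosterone and 1.5 nM norgestrel present. Readout: reporter mRNA via RT-PCR/CE fluorescence, up-direction vs DMSO.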

For assay [15], the target named is mouse Peroxisome Proliferator-activated Receptor gamma (PPARg), Pparg (gene 19016) (UniProt P37238). Nature of the assay: ATG_mPPARg_XSP2: Attagene TRANS-FACTORIAL Multi-Species (XSP2) HepG2 Assay for mouse Peroxisome Proliferator-activated Receptor gamma (PPARg) (AID 2283830).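 Also: hits are gains in reporter mRNA above DMSO so AC50 marks activation.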 The essentials: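 HepG2 cells transiently transfected with GAL4-UAS reporter units for chimeric NR-Gal4 proteins including mouse PPARg, exposed 24 h; medium contained 3 nM 6-alpha-fluorotestosterone and 1.5 nM norgestrel. Reporter mRNA quantified by RT-PCR, HpaI digestion and capillary electrophoresis, vs DMSO.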

Assay [16] has as its target Nuclear receptor subfamily 1 group I member 2 (Mus musculus) (UniProt O54915). Nature of the assay: ATG_mPXR_XSP2: Attagene TRANS-FACTORIAL Multi-Species (XSP1) HepG2 Assay for mouse Pregnane X Receptor (PXR) (AID 2283831). The essentials:
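Transient HepG2 transfection, multiplexed GAL4-UAS reporters, NR-GAL4 chimeras. 24 h compound exposure. Readout: reporter mRNA, RT-PCR, fluorescent capillary electrophoresis; positive direction vs DMSO baseline.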

The target of assay [17] is zebrafish Thyroid Hormone Receptor alpha (TRa), thraa (gene 30670) (UniProt Q98867). Kind of assay: ATG_zfTRa_XSP2: Attagene TRANS-FACTORIAL Multi-Species (XSP1) HepG2 Assay for zebrafish Thyroid Hormone Receptor alpha (TRa) (AID 2283832).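 Also: actives raise zebrafish TRa-Gal4 reporter transcript above DMSO baseline.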 The essentials:
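Chimeric receptor-Gal4 activity was assessed in transfected human liver HepG2 cells 24 h after dosing, using reporter transcript levels detected by RT-PCR and capillary electrophoresis. DMSO served as baseline.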

The test system of assay [18] is zebrafish Peroxisome Proliferator-activated Receptor gamma (PPARg), gene 557037. Nature of the assay: ATG_zfPPARg_XSP2: Attagene TRANS-FACTORIAL Multi-Species (XSP2) HepG2 Assay for zebrafish Peroxisome Proliferator-activated Receptor gamma (PPARg) (AID 2283833).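 Also: actives increase reporter signal over DMSO so AC50 reflects activation.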 The essentials:
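Transfect HepG2 with multiplexed GAL4-UAS reporter constructs; dose chemical 24 h; isolate RNA, reverse-transcribe, PCR-amplify, label and digest reporter products; resolve by capillary electrophoresis. Activity taken as increase over DMSO.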

A short description of assay [19]: ATG_M_61_XSP2: Attagene TRANS-FACTORIAL Multi-Species (XSP2) HepG2 Assay for M61 Transcription Factor (Internal Marker) (AID 2283835; active = hit-call score of the fitted dose curve at least 0.9, where 1 is the maximum; inactive = score below 0.9;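 also: active means a rise in signal above the DMSO baseline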). The essentials:
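First, HepG2 cells are transfected with reporter units under GAL4-UAS control. Next, chemicals are applied for 24 h. Then total RNA is reverse-transcribed, amplified, fluorescently labelled and sized by capillary electrophoresis, with gain of signal scored against DMSO.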

The target in assay [20] is human Thyroid hormone Receptor beta (TRb), THRB (gene 7068) (UniProt P10828). Nature of the assay: ATG_hTRb_XSP2: Attagene TRANS-FACTORIAL Multi-Species (XSP2) HepG2 Assay for human Thyroid hormone Receptor beta (TRb) (AID 2283840).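 Also: actives raise reporter mRNA so potency reflects agonist-like gain of signal.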 The essentials:
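Read-out: reporter mRNA induction (RT-PCR, 6-FAM labeling, capillary electrophoresis), gain-of-signal relative to DMSO baseline. Transiently transfected HepG2 TRANS multiplex (NR-Gal4 chimeras, GAL4-UAS reporters), 24 h chemical exposure; medium contained 3 nM 6-alpha-fluorotestosterone plus 1.5 nM norgestrel.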

By AC50 is commonly meant the concentration giving half of the maximal activity seen.

Each structure is given as a SMILES string. Records with an inconclusive call do not appear. The source made the active and inactive calls. The calls were made as follows, unless noted: active = hit-call score of the fitted dose curve at least 0.9, where 1 is the maximum; inconclusive = response in the unintended direction; inactive = score below 0.9.

Sequence of zebrafish Thyroid Hormone Receptor alpha (TRa), thraa (gene 30670) (Q98867 whole entry, looked up, the tested form may be a part): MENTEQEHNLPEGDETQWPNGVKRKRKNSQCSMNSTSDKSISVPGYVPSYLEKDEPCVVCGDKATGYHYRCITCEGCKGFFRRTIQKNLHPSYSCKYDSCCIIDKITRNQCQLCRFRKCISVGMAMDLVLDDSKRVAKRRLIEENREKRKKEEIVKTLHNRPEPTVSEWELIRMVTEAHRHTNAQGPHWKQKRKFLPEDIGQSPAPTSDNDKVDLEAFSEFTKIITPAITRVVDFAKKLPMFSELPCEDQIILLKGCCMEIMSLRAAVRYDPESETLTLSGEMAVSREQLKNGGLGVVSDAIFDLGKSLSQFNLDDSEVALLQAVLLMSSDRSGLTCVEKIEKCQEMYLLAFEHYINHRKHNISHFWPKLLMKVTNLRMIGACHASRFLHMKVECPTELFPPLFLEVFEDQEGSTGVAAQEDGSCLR
Sequence of Nuclear receptor subfamily 1 group I member 2 (Mus musculus) (O54915 whole entry, looked up, the tested form may be a part): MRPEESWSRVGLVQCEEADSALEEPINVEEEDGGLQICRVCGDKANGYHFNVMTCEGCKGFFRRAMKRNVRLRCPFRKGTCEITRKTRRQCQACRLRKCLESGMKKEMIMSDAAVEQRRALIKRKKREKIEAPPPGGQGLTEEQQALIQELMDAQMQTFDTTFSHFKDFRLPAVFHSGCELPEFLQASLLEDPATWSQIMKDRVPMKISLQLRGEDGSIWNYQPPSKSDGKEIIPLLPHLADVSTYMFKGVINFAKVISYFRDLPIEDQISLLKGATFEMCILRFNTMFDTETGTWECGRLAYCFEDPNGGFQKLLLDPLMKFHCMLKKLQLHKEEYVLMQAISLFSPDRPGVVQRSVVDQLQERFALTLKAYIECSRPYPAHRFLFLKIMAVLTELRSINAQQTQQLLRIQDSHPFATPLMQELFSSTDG
Sequence of Peroxisome proliferator-activated receptor gamma (Homo sapiens) (P37231 whole entry, looked up, the tested form may be a part): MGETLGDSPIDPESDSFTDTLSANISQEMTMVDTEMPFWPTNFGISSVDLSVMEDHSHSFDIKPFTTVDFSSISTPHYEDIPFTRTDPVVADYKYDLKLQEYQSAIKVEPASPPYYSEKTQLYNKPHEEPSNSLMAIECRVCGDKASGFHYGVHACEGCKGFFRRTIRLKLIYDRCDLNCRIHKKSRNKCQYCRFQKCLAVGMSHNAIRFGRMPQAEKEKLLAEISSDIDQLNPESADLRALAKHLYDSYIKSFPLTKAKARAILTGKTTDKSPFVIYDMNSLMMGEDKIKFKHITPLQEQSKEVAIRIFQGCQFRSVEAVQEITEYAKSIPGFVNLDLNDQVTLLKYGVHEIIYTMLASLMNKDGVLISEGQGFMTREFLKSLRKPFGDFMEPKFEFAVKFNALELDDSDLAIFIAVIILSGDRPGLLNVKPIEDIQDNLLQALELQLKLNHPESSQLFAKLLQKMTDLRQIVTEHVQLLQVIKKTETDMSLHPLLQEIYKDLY
Sequence of chicken Estrogen Receptor (ESR1), ESR1 (gene 396099) (P06212 whole entry, looked up, the tested form may be a part): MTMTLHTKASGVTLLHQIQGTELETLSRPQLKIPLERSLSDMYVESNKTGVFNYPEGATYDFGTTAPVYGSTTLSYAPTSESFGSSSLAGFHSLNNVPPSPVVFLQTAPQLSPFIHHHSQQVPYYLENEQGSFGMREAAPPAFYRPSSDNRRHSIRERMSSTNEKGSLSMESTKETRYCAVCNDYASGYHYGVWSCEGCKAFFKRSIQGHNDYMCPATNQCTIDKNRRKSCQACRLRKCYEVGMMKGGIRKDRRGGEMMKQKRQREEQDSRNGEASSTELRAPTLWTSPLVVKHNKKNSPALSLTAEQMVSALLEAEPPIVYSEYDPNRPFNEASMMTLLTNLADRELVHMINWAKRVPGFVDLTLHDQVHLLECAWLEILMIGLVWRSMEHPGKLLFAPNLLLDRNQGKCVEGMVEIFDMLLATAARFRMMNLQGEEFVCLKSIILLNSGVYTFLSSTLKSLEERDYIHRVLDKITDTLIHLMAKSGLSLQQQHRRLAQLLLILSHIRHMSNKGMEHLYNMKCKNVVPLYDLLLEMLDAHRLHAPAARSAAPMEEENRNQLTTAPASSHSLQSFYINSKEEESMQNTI
Sequence of chicken Estrogen Receptor (ERa), ESR1 (gene 396099) (P06212 whole entry, looked up, the tested form may be a part): as above
Sequence of GAL4 Transcription Factor (Internal Marker), GAL4 (gene 855828) (P04386 whole entry, looked up, the tested form may be a part): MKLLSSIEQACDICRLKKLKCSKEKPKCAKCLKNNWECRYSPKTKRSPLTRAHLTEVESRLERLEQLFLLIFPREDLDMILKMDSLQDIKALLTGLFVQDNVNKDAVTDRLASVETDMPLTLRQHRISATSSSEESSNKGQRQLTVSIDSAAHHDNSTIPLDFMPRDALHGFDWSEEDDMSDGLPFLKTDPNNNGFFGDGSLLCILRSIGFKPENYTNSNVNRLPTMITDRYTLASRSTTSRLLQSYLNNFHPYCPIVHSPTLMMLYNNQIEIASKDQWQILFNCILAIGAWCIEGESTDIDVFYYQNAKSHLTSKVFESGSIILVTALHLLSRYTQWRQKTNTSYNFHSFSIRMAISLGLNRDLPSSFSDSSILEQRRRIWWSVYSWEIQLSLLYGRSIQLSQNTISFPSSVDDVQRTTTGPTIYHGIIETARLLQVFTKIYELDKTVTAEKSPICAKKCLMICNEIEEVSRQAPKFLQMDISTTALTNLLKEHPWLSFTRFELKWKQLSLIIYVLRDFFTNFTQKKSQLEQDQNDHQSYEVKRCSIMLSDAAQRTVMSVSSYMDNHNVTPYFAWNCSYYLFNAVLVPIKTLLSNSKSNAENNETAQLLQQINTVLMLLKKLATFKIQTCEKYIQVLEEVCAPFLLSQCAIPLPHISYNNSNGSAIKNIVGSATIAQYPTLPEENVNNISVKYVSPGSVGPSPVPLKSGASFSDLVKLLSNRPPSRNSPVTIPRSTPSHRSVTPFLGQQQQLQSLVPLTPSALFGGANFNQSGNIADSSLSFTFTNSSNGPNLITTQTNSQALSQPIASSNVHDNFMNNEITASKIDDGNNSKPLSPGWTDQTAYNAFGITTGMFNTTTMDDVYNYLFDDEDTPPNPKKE
Sequence of mouse Peroxisome Proliferator-activated Receptor gamma (PPARg), Pparg (gene 19016) (P37238 whole entry, looked up, the tested form may be a part): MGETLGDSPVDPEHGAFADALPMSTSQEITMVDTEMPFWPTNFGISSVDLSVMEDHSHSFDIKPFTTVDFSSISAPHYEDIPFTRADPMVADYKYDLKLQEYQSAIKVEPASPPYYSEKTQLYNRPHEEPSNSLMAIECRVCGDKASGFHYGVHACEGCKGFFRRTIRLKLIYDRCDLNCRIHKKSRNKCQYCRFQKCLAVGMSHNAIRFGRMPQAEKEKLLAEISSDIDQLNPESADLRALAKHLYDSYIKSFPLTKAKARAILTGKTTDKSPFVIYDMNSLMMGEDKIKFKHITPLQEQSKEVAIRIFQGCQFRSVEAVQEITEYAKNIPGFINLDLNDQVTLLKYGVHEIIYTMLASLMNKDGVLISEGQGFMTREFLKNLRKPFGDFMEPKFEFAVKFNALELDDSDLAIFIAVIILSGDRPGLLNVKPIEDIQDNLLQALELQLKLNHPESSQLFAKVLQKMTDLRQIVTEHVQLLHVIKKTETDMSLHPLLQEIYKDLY
Sequence of human Thyroid hormone Receptor beta (TRb), THRB (gene 7068) (P10828 whole entry, looked up, the tested form may be a part): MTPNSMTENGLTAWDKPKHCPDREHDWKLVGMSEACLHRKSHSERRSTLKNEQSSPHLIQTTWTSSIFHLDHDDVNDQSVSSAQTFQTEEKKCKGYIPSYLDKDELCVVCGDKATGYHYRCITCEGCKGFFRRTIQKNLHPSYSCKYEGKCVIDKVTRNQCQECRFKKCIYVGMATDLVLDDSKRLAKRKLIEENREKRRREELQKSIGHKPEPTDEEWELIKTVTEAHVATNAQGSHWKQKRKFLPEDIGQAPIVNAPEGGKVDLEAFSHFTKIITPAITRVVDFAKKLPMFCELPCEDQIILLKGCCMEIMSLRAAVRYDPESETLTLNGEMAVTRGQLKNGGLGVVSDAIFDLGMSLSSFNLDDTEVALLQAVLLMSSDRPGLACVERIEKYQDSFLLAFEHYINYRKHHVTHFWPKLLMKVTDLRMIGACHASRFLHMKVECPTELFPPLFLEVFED

Turning to `CC(=O)c1cc2c(cc1C)C(C)(C)C(C)CC2(C)C` (stereo not given), the AC50 in [1] was 59.7 µM (active); in assay [5], 1 µM (active); in assay [6], 145 µM (active); in [12], 26.7 µM (active); in assay [14], 41.9 µM (active); in [15], 49.4 µM (active). Moreover, the AC50 in [16] is 1.8 µM (active). Also, the result in assay [2], in assay [3], in [4], in [7], in assay [8] and in assay [9] was inactive. Also, the compound was classed as inactive in [10], in assay [11], in [13], in assay [17], in assay [18] and in [19]. The result in [20] was inactive.
